# Results published in PubChem BioAssay AID686970 (National Center for Advancing Translational Sciences (NCATS), 2013).
# Hit rate of the full screen: of about 360,000 compounds, about 6,000 (1.7%) were called active. Another 8% or so got no clear call; they are omitted. Calls come from the whole dose curve; as a rule, active = well fitted cell-killing curve with a large enough effect; inconclusive = small, poorly fitted or top-dose-only effect, or effect the other way; inactive = flat fitted curve, though single readings scatter. The list comes from a sample in which actives are over-represented; it also holds similar structures and randomly drawn compounds.
# Test: qHTS for induction of synthetic lethality in tumor cells producing 2HG: qHTS for the HT-1080-NT fibrosarcoma cell line; note: nearly all actives have a fitted effect of over 55% in size
# Settings: HT-1080-NT fibrosarcoma viability, CellTiter-Glo ATP luminescence, 48 h; series mostly up to 46.1 µM; activity, negative = less viability: at the top concentration
# Text: Unbiased genomic sequencing for 22 glioma genomes found recurrent mutation of IDH1 on chromosome 2q33, a gene encoding the cytosolic isoform of IDH1 associated with the tricarboxylic acid cycle (TCA) that catalyzes the oxidative decarboxylation of isocitrate, yielding alpha-ketoglutarate and CO2 via NADP+ to NADPH conversion. Subsequent studies confirmed the recurrent IDH mutations in up to 70% of secondary gliomas and in 10% of AML cases. In addition, the somatic mutation of cancer-associated IDH1 is a point mutation resulting in various amino-acid substituents at Arginine132 (IDH1 R132), a key residue found in the enzyme's active site that when mutated, results in the loss-of-function in metabolizing isocitrate but confers a gain-of-function to produce the oncometabolite 2-hydroxyglutarate (2HG). This in effect defines IDH1 as an oncogene and provides an extraordinary opportunity to discover chemical probes against mutant IDH1 that may translate into much needed new therapies for glioma and AML patients.
# This assay aims to perform a synthetic lethal screen for chemical probes specific for 2HG-producing tumor cells using matched paired cell lines (1) HT-1080-NT fibrosarcoma cell line that overproduces 2HG and (2) HT-1080-IDH1KD cell line which has IDH1 expression knocked-down. Desirable compounds are toxic to the NT fibrosarcoma cells but not to the IDH1KD cell line. The data in this AID corresponds to the results of the qHTS against the HT-1080-NT fibrosarcoma cell line.
# [1] Dang L, Jin S, Su SM. IDH mutations in glioma and acute myeloid leukemia. Trends of Mol Med. 2010; 16(9): 387-97.
# [2] Dang L et al. Cancer-associated IDH1 mutations produce 2-hydroxyglutarate. Nature. 2010; 465(7300):966.
# NIH Molecular Libraries Probe Production Centers Network [MLPCN]
# NIH Chemical Genomics Center [NCGC]
# Assay Submitter (PI): Lenny Dang Ph.D., Agios Pharmaceuticals
# Suspensions of trypsinized HT-1080-NT cells were dispensed into white, tissue culture-treated, solid 1536-well plates at 5uL/well (750 cells/well final concentration) in RPMI medium supplemented with 5% FBS. Plates were incubated at 37 degrees C for 2 hours, after which 23 nL of compounds or DMSO were delivered to each well using a pin tool. Plates were then incubated at 37 degrees C for an additional 48 hours. CellTiter-Glo viability reagent (Promega) was dispensed into wells (2.5uL/well) and incubated at room temperature for 10 minutes. The plates were measured on a PerkinElmer ViewLux plate reader for luminescent signal (clear filter, 1 sec exp). DMSO-treated control wells and media-only (no cells) control wells were used to normalize %Activity of identified toxic compounds; DMSO-treated wells corresponded to 0%Activity (100% viability), while media-only controls were used to normalize 100%Activity (0% viability).
# Concentration-response curves were fitted to the signals arising from the resulting luminescence. The concentration-effect curves were then classified based on curve quality (r2), response magnitude and degree of measured activity, and compounds were subsequently categorized based on their curve class.
# Potency is the fitted concentration of half-maximal effect.
SMILES,"activity, negative = less viability",Potency
Cc1ccccc1CN1C(=O)CSCC1(C)C(=O)Nc1c(C)cccc1C (stereo not drawn),9.72% (inactive),
COc1cccc(C(=O)Nc2nnc(S(=O)(=O)N3CCCCC3)s2)c1,-9.49% (inactive),
COc1cccc(C(O)c2nc(-c3ccc(C)c(C)c3)cs2)c1 (stereo not drawn),-23.1% (inactive),
CC(=O)Nc1cnc(-c2ccc(O)cc2C)cn1,11.8% (inactive),
CCc1nc2c(OCc3ccc(C(=O)OC)cc3)cccn2c1N(C)C(=O)C(C)C,20.3% (inactive),
COc1ccc(CNC(=O)C(Cc2ccccc2)n2cccc2)cc1 (stereo not drawn),12.5% (inactive),
Cc1ccc(-c2cc(=O)c3ccc(F)cc3[nH]2)cc1,-26% (inactive),
CCOC(=O)[C@]12CCCC=C1N(CCC1=CCCCC1)C(=O)[C@H](CC(=O)NCCCOC)C2,-1.32% (inactive),
Cc1cccc(NS(=O)(=O)c2ccc(C)c(C(N)=O)c2)c1,4.32% (inactive),
COc1ccc(C(C(=O)Nc2c(C)cccc2C)N2CCN(c3ccc(C)cc3)CC2)cc1 (stereo not drawn),14.4% (inactive),
CS(=O)(=O)Nc1ccc(C2=NN(S(C)(=O)=O)C(c3cccs3)C2)cc1 (stereo not drawn),3.27% (inactive),
Cc1cccc(C(=O)Nc2nnc(S(=O)(=O)N3CCCCCC3)s2)c1,0% (inactive),
CCOC(=O)[C@]12CCC=C1N(Cc1cccc3ccccc13)C(=O)[C@H](CC(=O)NCc1cccc(C(F)(F)F)c1)C2,-28.6% (inactive),
COC(=O)[C@H](CCSC)NC(=O)Nc1ccc(OC)cc1,7.07% (inactive),
CC(=O)C1=CCC(c2ccccc2)N(S(=O)(=O)c2ccc(C)cc2)C1 (stereo not drawn),-20.9% (inactive),
CCOC(=O)N1CCN(S(=O)(=O)c2ccc(OC)cc2)CC1,5.1% (inactive),
CCOCc1nnc(NC(=O)CSc2ccc(C)cc2)s1,14.3% (inactive),
NC(=O)c1ccccc1N(Cc1ccccc1)S(=O)(=O)c1ccccc1,2.72% (inactive),
CCCCN1C[C@H](c2ccc(Br)cc2)[C@@H](CC(=O)Nc2ccc(Br)cc2)C1=O,-4.62% (inactive),
CCCNC(=O)C1(C)CCN(Cc2ccc(Cl)c(Cl)c2)C1 (stereo not drawn),-12.1% (inactive),
COc1ccc(Cc2nnc(NC(=O)Cc3cccs3)s2)cc1,-7.23% (inactive),
Cc1nc2ccccc2nc1CC(O)(c1ccccc1)c1ccccc1,9.35% (inactive),
O=C(c1ccc2c(=O)n(Cc3ccco3)c(=S)[nH]c2c1)N1CCCC1,17.1% (inactive),
Cc1cccc(C)c1NC(=O)CN1CCN(c2ccc(F)cc2)CC1,-0.589% (inactive),
Cc1c2cnn(CC(=O)NCCCN3CC(C)CC(C)C3)c(=O)c2c(C)n1Cc1ccc(Cl)cc1 (stereo not drawn),,23.1 µM (active)
CC1(C(=O)Nc2ccccc2Br)CCN1C(=O)CC1CC1 (stereo not drawn),1.35% (inactive),

SMILES,"activity, negative = less viability",Potency
COc1ccc(Sc2ccc(NC(=O)c3cccc(Cl)c3)cc2C#N)cc1,-13.9% (inactive),
CC(C)C[C@@H]1COc2cc(N3CCC[C@@H]3CO)ccc2S(=O)(=O)N1,5.13% (inactive),
Cc1ccccc1NC(=O)Cc1nc(COC(=O)c2ccc(C(F)(F)F)cc2)cs1,-8.34% (inactive),
CSc1ccc(CN2CCC2(C)C(=O)NCc2ccccc2Br)cc1 (stereo not drawn),-24.6% (inactive),
Cc1cc(C)nc(N(C#N)CC(=O)Nc2ccccc2)n1,-1.01% (inactive),
COCc1[nH]nc2c1C(C1C=CCCC1)C(C#N)=C(N)O2 (stereo not drawn),,14.1 µM (active)
CCS(=O)(=O)N1CCCC(C(=O)NCc2ccc(C)cc2)C1 (stereo not drawn),9.86% (inactive),
CC(=O)Nc1cccc(-c2cc(NC=O)c3ncc(-c4ccc(F)c(Cl)c4)n3c2)c1,,18.4 µM (active)
COc1cccc(-n2cc3c(c2-c2ccccc2)c(=O)n(C)c(=O)n3C)c1,-10.2% (inactive),
CCc1nc2c(OCc3ccccc3)cccn2c1N(C)C(=O)c1ccco1,21.7% (inactive),
Cc1cc(NC(=O)CSc2nnnn2-c2ccc(F)cc2)no1,-1.26% (inactive),
COc1ccccc1NC(=O)C1=C(C)NC(=O)NC1c1ccc(C)s1 (stereo not drawn),15.5% (inactive),
Cc1ccc(S(=O)(=O)N(Cc2cccc([N+](=O)[O-])c2)C(=O)N2CCN(C)CC2)cc1,-5.22% (inactive),
COc1ccc(C(=O)Nc2ccccc2C(=O)N/N=C/c2ccc(O)c(OC)c2)cc1,,5.8 µM (active)
COc1cccc(-c2cccc(NC(=O)C3CCN(C4CCC4)CC3)c2)c1,13.2% (inactive),
C=C1C(=O)[C@]23C[C@H]1CCC2[C@@]1(C)C(C[C@@H]3O)[C@](C)(C(=O)O)CC[C@@H]1O (stereo partly drawn),,18.4 µM (active)
O=C(CCl)Nc1cccc(CP(=O)(c2ccccc2)c2ccccc2)c1,,4.11 µM (active)
COc1ccc(C(CC(=O)Nc2ccc(C)cc2)NC(=O)C(F)(F)F)cc1 (stereo not drawn),1.15% (inactive),
Cc1cc([N+](=O)[O-])ccc1NS(=O)(=O)c1ccccc1,-9.92% (inactive),
COc1nc(N=C(N)N)nc2c(C)cccc12,0.365% (inactive),
CC(C)(C)Cc1c(C2CCCCC2)nc2ccc(Br)cn12,-24.8% (inactive),
COc1cccc(OCc2cc(C(=O)N3CCN(C(=O)c4ccco4)CC3)no2)c1,6.57% (inactive),
Cc1nc2ccccc2nc(C)c1=NOCc1ccc(Cl)cc1Cl,3.79% (inactive),
COC(=O)CSC1=C(C#N)C(c2ccccc2OC)C(C(=O)OC)C(=O)N1 (stereo not drawn),10.5% (inactive),
CCn1cc(CN2CCC(C(=O)Nc3cccc(-c4cccc(Cl)c4)c3)CC2)cn1,,14.6 µM (active)
Cc1ccc2nc(/C(C#N)=C\c3ccc(OC(=O)c4cccs4)cc3)[nH]c2c1,,7.94 µM (active)

SMILES,"activity, negative = less viability",Potency
CC(C)C[C@@H]1Cc2[nH][nH]c(=O)c2[C@H](CCc2ccccc2)O1,-14.8% (inactive),
CCOc1ccc2[nH]c(=S)sc2c1,11.6% (inactive),
c1ccc2c(NC3C4CC5CC(C4)CC3C5)nc(N3CCOCC3)nc2c1 (stereo not drawn),,14.6 µM (active)
CN(/N=C/c1ccccc1)C(=S)c1ccccc1,-15.8% (inactive),
O=C(O)CC1=C(Nc2ccccc2)C(=O)N(c2ccccc2)C1c1ccc(Cl)cc1 (stereo not drawn),5.31% (inactive),
COc1ccc(CNS(=O)(=O)c2ccc(-c3cnc(C4CC4)o3)cc2)cc1,-19.8% (inactive),
CC(OC(=O)c1ccc(Cl)cc1O)C(=O)NCCC1=CCCCC1 (stereo not drawn),-0.249% (inactive),
COc1cccc(OCC(=O)NCCS(=O)(=O)N2CCN(c3ccccc3)CC2)c1,8.66% (inactive),
COc1cccc(C(=O)Nc2ccc3nc4n(c(=O)c3c2)CCCCC4)c1,0.489% (inactive),
O=C(CN1CCN(Cc2ccccc2)CC1)Nc1ccc(F)c(F)c1,-3.12% (inactive),
CCS(=O)(=O)Nc1cccc(-c2cc(-c3ccccc3)c3cc(C)ccc3n2)c1,,23.1 µM (active)
CCOC(=O)c1c(C)[nH]c2c1-c1ccccc1C(=O)C2=O,,2.91 µM (active)
OC[C@@H]1CN(Cc2ccc(-c3ccccc3)cc2)C[C@H](n2cnc3c(NC4CCCC4)ncnc32)O1,,9.2 µM (active)
OC(CNCC1CCCO1)Cn1c2ccc(Br)cc2c2cc(Br)ccc21 (stereo not drawn),,20.6 µM (active)
O=C(C1CCN(S(=O)(=O)c2cccs2)CC1)N1CCCCCC1,-5.25% (inactive),
O=C(CCc1ccccc1Cl)Nc1ccc(S(=O)(=O)Nc2nccs2)cc1,7.81% (inactive),
COc1cccc(CNc2nc(C(F)(F)F)nc3ccccc23)c1,,23.1 µM (active)
Cc1oc2c(F)c(F)c(F)c(F)c2c1S(=O)(=O)Nc1cccc(C(F)(F)F)c1,,3.26 µM (active)
COc1ccc(NC(=O)C(Br)C(C)C)cc1 (stereo not drawn),2.27% (inactive),
Cc1cccc(C)c1NC(=O)C(Cl)C(=O)c1ccccc1 (stereo not drawn),,16.4 µM (active)
O=C(CCl)N(Cc1cccc([N+](=O)[O-])c1)c1cccc(Cl)c1,,6.51 µM (active)
CCCCC[C@H](C)N1C[C@@H](COCc2ccccc2)Oc2cc(N3CCC[C@@H]3CO)ccc2S1(=O)=O,2.67% (inactive),
COc1ccc(CS(=O)/C(Cl)=C(/Cl)C(=O)Nc2ccc(OC)nc2)cc1 (stereo not drawn),,1.3 µM (active)
NC(=O)CSc1nnc(-c2cccc(S(=O)(=O)N3CCOCC3)c2)o1,0.364% (inactive),
Clc1cccc(Cl)c1OCCOCCNCc1ccccc1,-2.39% (inactive),
O=C(Nc1ccccc1)c1ccccc1OCc1ccccc1,14.1% (inactive),

SMILES,"activity, negative = less viability",Potency
COc1ccc(C2CC(c3cccc(OC)c3)=NN2c2ccc(S(N)(=O)=O)cc2)cc1 (stereo not drawn),,18.4 µM (active)
CC(C)CCOc1ccc(C(=O)Nc2cc(S(=O)(=O)N3CCOCC3)ccc2N2CCOCC2)cc1,0.747% (inactive),
Cc1occc1C(=O)NNC(=S)NCC(C)C,1.03% (inactive),
O=C(CC[C@H]1O[C@@H](n2ccc(=O)[nH]c2=O)[C@H](O)[C@@H]1O)N[C@H](Cc1ccccc1)C(=O)NCc1ccco1,16.7% (inactive),
COc1ccc(C2CC(c3ccc([N+](=O)[O-])cc3)=NN2C(C)=O)cc1 (stereo not drawn),-0.435% (inactive),
CCCCCCN1C[C@H](O)[C@@H](n2cc(C3CC3)nn2)C[C@@H]1c1ccc(Cl)cc1,-1.63% (inactive),
Nc1c(C(=O)Nc2ccc3c(c2)OCCO3)nnn1Cc1ccccc1,-20.1% (inactive),
COc1ccc(-c2sc3ccc(OC)cc3c2C#Cc2ccccn2)cc1,-11.5% (inactive),
Oc1ccc(-c2nc3ccccc3nc2-c2ccc(O)cc2O)c(O)c1,-11.5% (inactive),
COCC(C)NC(=O)COc1nncc2ccccc12 (stereo not drawn),-1.79% (inactive),
Cn1c(=O)c2c(ncn2CCc2ccccc2)n(C)c1=O,10.3% (inactive),
O=C(CCCN1C(=O)C(c2ccccc2)Oc2cccnc21)Nc1ccccc1Br (stereo not drawn),-2.47% (inactive),
COCCCn1cc(CN2CC(N(C)C)CS2(=O)=O)nn1 (stereo not drawn),23.5% (inactive),
O=C(Nc1ccc(OC(F)(F)F)cc1)c1ccc2c(c1)no[n+]2[O-],,18.4 µM (active)
O=C(c1ccc(N2CCCC2=O)cc1)N1CCN(c2ccc(C(F)(F)F)cc2[N+](=O)[O-])CC1,-4.69% (inactive),
COc1cccc(/C=N/Nc2ccc(S(=O)(=O)Nc3ccccc3C(=O)O)cc2[N+](=O)[O-])c1O,-0.335% (inactive),
O=S(=O)(O)c1nc2ccccc2n1Cc1ccc(Cl)cc1Cl,-0.293% (inactive),
CCCNC(=O)C1(C)CCN(C(=O)c2ccc(F)cc2Cl)C1 (stereo not drawn),19.7% (inactive),
CC(C)c1ccc2c(c1)c(SC(C)(C)C)c(CC(C)(C)C(=O)O)n2Cc1ccc(Cl)cc1,,13 µM (active)
O=C(O)C(=Cc1ccc([N+](=O)[O-])cc1)CCc1ccccc1,-1.78% (inactive),
COc1cc(C(=O)N(C)Cc2cccc(OC)c2OC)ccc1OCC(=O)Nc1cccc(C(F)(F)F)c1,,8.2 µM (active)
Cc1ccc(S(=O)(=O)N2C[C@]3(O)C[C@@H]4C(=O)N(c5ccccc5)C(=O)[C@@H]4C[C@]3(OC(=O)NC3CC3)C2)cc1,9.44% (inactive),
COC(=O)c1ccc2nc(-c3ccc(C)cc3)c(Cc3ccc(OC)cc3C)n2c1,2.62% (inactive),
O=C(c1ccc(C(F)(F)F)cc1)N1CCC(=O)N([C@H](COCc2ccccc2)Cc2ccccc2)CC1,-31.2% (inactive),
Cc1ccc(NC(=O)Cn2sc3ccccc3c2=O)cc1,-4% (inactive),
